Experimental findings from PubChem BioAssay AID2253 (Southern Research Specialized Biocontainment Screening …, 2010) are described below.

Out of some 2,200 compounds screened, about 1,300 (59%) were called active. The set was probably picked from earlier hits. Only a sample is shown. Potency and affinity values are given separately. Unmarked numbers belong to inactive results. The rule behind the calls is not given here.

A word on the viability: it is a read-out of living cells in per cent, often relative to untreated cells.

This assay in a line: THP-1 cell cytotoxicity, dose response, cytotoxicity control for Salmonella PhoP regulon inhibitors, S. typhimurium screen hits (AID 2253). Conditions: THP-1 viability, CellTiter-Glo luminescence, 72 h; series mostly up to 50 µM; viability: at the top concentration.
With `[O-]/[N+](=C\c1ccncc1)c1ccccc1`, the “viability” value was 99.6%.

On to `BrC(=C\c1ccccc1)/C=N/N1CCN(c2ccccn2)CC1`, for which the “viability” value is 91%.

Regarding `COC(=O)c1sc2ccccc2c1-n1cccc1C(=O)C(=O)Nc1ccc(Cl)cc1`, the “viability” value is 85.5%.

Take `CC(=O)c1cccc(NC(=O)NCc2ccco2)c1`: the “viability” value is 83.1%.

Regarding `O=C1CCCc2c1cc(C(=O)NCc1ccco1)c(=O)n2-c1ccc(Cl)cc1`, the “viability” value is 99.9%. Turning to `CCCCN(C)C(=O)c1cn(C)c2ccc(S(=O)(=O)N(C)C)cc2c1=O`, the “viability” value is 98.4%.

For `CO[C@H]1/C=C/O[C@@]2(C)Oc3c(C)c(O)c4c(O)c(c(C=NN5CCN(C)CC5)c(O)c4c3C2=O)NC(=O)/C(C)=C\C=C\[C@H](C)[C@H](O)[C@@H](C)[C@@H](O)[C@@H](C)[C@H](OC(C)=O)[C@@H]1C`, the “viability” value is 84.4%. To `O=Cc1cccn1Cc1ccccc1[N+](=O)[O-]` belongs 111%. In the case of `COC(=O)C1C(=O)C=C(N2CCOCC2)CC1(C)C` (stereo not given), the “viability” value is 90.5%.

On to `O=c1c2oc3ccccc3c2ncn1Cc1ccc(Cl)cc1`, for which the “viability” value was 104%.

Regarding `CSc1nnc(NC(=O)CCc2ccccc2)s1`, the “viability” value was 83.4%. `CN1CCCC(OC(=O)CCCC(=O)OC2CCCN(C)C2)C1` (stereo not given): the “viability” value was 96.3%.

Take `O=C(Oc1ccc[nH]c1=O)c1cc([N+](=O)[O-])cc([N+](=O)[O-])c1`: the “viability” value is 99.9%. Regarding `Cc1ccc2nc(C(F)OC(F)(F)F)[nH]c2c1` (stereo not given), the “viability” value was 83.4%. For `CC(C)Cc1nc2ccc(N)cc2[nH]1`, the “viability” value was 95.7%. On to `O=C(O)CCC(=O)NCC1OCCc2ccccc21` (stereo not given), for which the “viability” value is 93.2%. With `CCn1cc(C(=O)O)c(=O)c2cc(OC)ccc21`, the “viability” value is 81.6%. For `O=C(CSc1nc2[nH]ncc2c(=O)[nH]1)N1CCCCC1`, the “viability” value was 98.4%. As for `C#CCOc1ccc(Cl)cc1/C=N/O`, the “viability” value is 92.4%. For `CC1CCCCN1Cc1cnc(Cl)s1` (stereo not given), the “viability” value was 93.5%. For the compound `O=C(N/N=C/c1ccco1)c1cccc(S(=O)(=O)Nc2ccccc2Cl)c1`, the “viability” value is 87.6%. `CCN(CC)S(=O)(=O)c1cccc(C(=O)NC(Cc2c[nH]c3ccccc23)c2nnc3n2CCC3)c1` (stereo not given): the “viability” value was 88.5%.

Take `CC(=O)Oc1ccc(C(=O)[C@H]2[C@H]3C(=O)N(c4ccc5ccccc5c4)C(=O)[C@H]3[C@@H]3C=CC=NN32)cc1`: the “viability” value was 90.4%.

Turning to `O=C(CSc1nnc(-c2ccccc2)n1-c1ccc(Cl)cc1)NC1CCS(=O)(=O)C1` (stereo not given), the “viability” value is 87.2%. On to `O=C(CSc1nnc2c(Cl)cc(Cl)cn12)NC1CCS(=O)(=O)C1` (stereo not given), for which the “viability” value was 102%. With `COc1cccc(-c2nnc(SCC(=O)Nc3ccc(OC)c(OC)c3)n2N)c1`, the “viability” value was 114%. The same measure for `COc1ccc(-c2ccc3c(N)c(C(=O)c4cccc(OC)c4)sc3n2)cc1`: 101%; for `COc1ccc(NC(=O)CCNS(=O)(=O)c2ccc3c(c2)CCC(=O)N3)cc1`: 102%; for `O=c1[nH]c2ccccc2n2c(=S)[nH]nc12`: 108%. With `CCn1ncc(/C=C/C(=O)NCc2cn(C)nc2C)c1C`, the “viability” value was 89%. `COc1ccc(C(=O)N2CCN(C(=O)c3ccco3)CC2)cc1OC`: the “viability” value is 109%. To `COc1ccc(OC)c(S(=O)(=O)N(C)CC(=O)N2CCc3ccccc3C2)c1` belongs 93.7%; to `Nc1nc(CSc2nc3ccccc3[nH]2)nc(N2CCOCC2)n1`, 83.1%. Turning to `O=C(NC1CCCC1)c1ccc(Cl)s1`, the “viability” value is 93.1%.

Consider `Cc1cc(-c2csc(NC(=O)c3ccccc3C(F)(F)F)n2)c(C)n1Cc1ccccc1`, for which the “viability” value was 86.9%. Regarding `O=C(OCc1nnc(-c2ccccc2)o1)c1ccc(S(=O)(=O)NCc2ccco2)cc1`, the “viability” value is 88.5%. As for `COC(=O)c1cccc(NC(=O)CCCOc2ccccc2)c1`, the “viability” value was 97.7%. `COC(=O)c1ccccc1NC(=O)NCc1ccc2c(c1)OCO2`: the “viability” value was 90%.

Take `O=C(Cn1nc(Cc2cccnc2)c2ccccc2c1=O)NCc1ccc2c(c1)OCO2`: the “viability” value is 89.3%. As to `CC(C)(C)c1ccc(C2CC2C(=O)N/N=C\c2cc3ccccc3nc2Cl)cc1` (stereo not given), the “viability” value is 95%. Take `CCn1c(SCC(=O)N2CCCCC2)nc(O)cc1=O`: the “viability” value was 95.8%. `O=C(NCc1cccnc1)c1cc2ccccc2oc1=O`: the “viability” value was 91.9%. As to `CCCc1cc(C(=O)Cc2ccc(C(=O)OCC)o2)c(O)cc1O`, the “viability” value is 84.2%.

For the compound `CCOC(=O)N1CCN(c2nc(C)c3c(n2)CCCC3=O)CC1`, the “viability” value is 93%. To `CCCCn1c(-c2ccccc2)nc2c(=O)n(C)c(=O)[nH]c21` belongs 93.3%.

In the case of `CCN(CC)CCNC(=O)c1cn(CC)c2cc(N3CCN(C(=O)c4ccco4)CC3)c(F)cc2c1=O`, the “viability” value is 99.3%. `O=C1C2CCCN2c2ccc(S(=O)(=O)N3CCOCC3)cc2N1Cc1ccccc1F` (stereo not given): the “viability” value is 87.7%. Consider `Cc1ccc(Oc2ccc3c(c2)C(=O)N(c2ccc(S(=O)(=O)Nc4nccs4)cc2)C3=O)cc1`, for which the “viability” value is 92.7%.

As to `CCCS(=O)(=O)N1CCCC(C(=O)N2CCN(c3ccccn3)CC2)C1` (stereo not given), the “viability” value is 95.6%. To `N=c1scc(-c2ccccc2)n1/N=C/c1ccco1` belongs 89.4%; to `CCCCn1c(O)c(C(CC)=Nc2ccc3c(c2)CCC3)c(=O)[nH]c1=O`, 88.6%. Turning to `Cc1cccc(-n2c(N)cc(=O)[nH]c2=S)c1`, the “viability” value was 94.4%. For `O=C(O)C1CC=CCC1C(=O)NC12CC3CC(CC(C3)C1)C2` (stereo not given), the “viability” value is 99.5%. On to `COC(=O)c1cc(C#N)c(Oc2ccccc2OC)nc1C`, for which the “viability” value is 90.4%. To `CN(CCO)Cc1csc2ccc(Br)cc12` belongs 95.3%; to `CCn1c(CNC(=O)c2cccc(C)c2)nc2ccccc21`, 98.8% [at 25 µM]; to `Cc1ccc(C)n1-c1cc([N+](=O)[O-])ccc1-n1ccnc1`, 91.1%. To `Nc1c(-c2ccccc2)cnn1-c1cccc([N+](=O)[O-])c1` belongs 98.2% [at 25 µM]; to `CC(C)(C)C1CCc2c(sc(NC(=O)c3cccs3)c2C(=O)N2CCCCC2)C1` (stereo not given), 80.1%. As for `CCOC(=O)c1c(NC(=O)Nc2ccc(C)cc2)sc2c1CCN(C)C2`, the “viability” value was 82.3%. As for `NC(=O)c1c(NC(=O)CN2C(=O)CCC2=O)sc2c1CCCCC2`, the “viability” value was 101%. With `C=CCN=C(NC#N)SCc1ccccc1Cl`, the “viability” value is 80.6%. Turning to `O=c1cc(-c2ccc([N+](=O)[O-])cc2)nc2cc(-c3ccc(Cl)cc3)[nH]n12`, the “viability” value was 92.6%.

For `N#Cc1ccc(COC(=O)c2ccc3c(=O)[nH]c(CN4CCOCC4)nc3c2)cc1`, the “viability” value is 83.8%. Turning to `COC(=O)c1ccc2c(=O)n(CCN3CCOCC3)c(SCC(=O)C(C)(C)C)nc2c1`, the “viability” value was 90.6%. For `COc1ccc(CN2CCOCC2)cc1Br`, the “viability” value is 105%. On to `CC(C)Cc1oc(C(=O)O)cc1CN1CCOCC1`, for which the “viability” value is 86.2%.

As to `Cc1ccc(C(=O)Oc2cccc(NC(=O)c3cccs3)c2)cc1S(=O)(=O)N1CCOCC1`, the “viability” value is 81.4%. Turning to `CCOC(=O)c1c(C)[nH]c(C)c1C(=O)COC(=O)/C=C/c1cccc(F)c1`, the “viability” value is 84.6%. Regarding `Cc1ccc(OCC(=O)N2CCN(S(=O)(=O)c3ccccc3)CC2)c([N+](=O)[O-])n1`, the “viability” value was 106%. Take `CCOC(=O)C(/C=C(\C#N)C(=O)OCC)=C(/N)N1CCN(c2c(C)cccc2C)CC1`: the “viability” value is 82.1%. Turning to `Cc1ccccc1NC(=S)N(CCCN1CCOCC1)Cc1ccccn1`, the “viability” value is 113%. `Brc1ccc2nc3c(n2c1)CCCC3`: the “viability” value is 81.3% [at 25 µM]. With `CCCCn1c(NCCO)nc2ccccc21`, the “viability” value was 96.2%. Turning to `Nc1ccc(C(=O)OCc2nc3ccccc3[nH]2)cc1`, the “viability” value is 87.7%. With `COc1c(F)c(F)cc2c(=O)c(C(=O)O)cn(C3CC3)c12`, the “viability” value is 96.7%. With `O=C(Cn1nc(C(F)(F)F)c2c1CCCCC2)N1CCOCC1`, the “viability” value is 98.2%. The same measure for `CCCNC(=O)COC(=O)CCC(=O)c1ccc(F)cc1`: 92.6%. `O=C(c1cc2ncc(Br)cn2n1)N1CCOCC1`: the “viability” value is 99.4%. For `C(=N\N1CCN(C2c3ccccc3-c3ccccc32)CC1)/c1cccs1`, the “viability” value is 94.6%. To `CCn1cc(C(=O)O)c(=O)c2cnc(N3CCN(C(=S)NC(=O)c4ccc(Cl)cc4)CC3)nc21` belongs 81%; to `CCOc1ccc(-c2noc(CCCC(N)=O)n2)cc1OC`, 102%; to `COc1c(N2C[C@@H]3CCCN[C@@H]3C2)c(F)cc2c(=O)c(C(=O)O)cn(C3CC3)c12`, 96.6%. Turning to `N/C(=N\OC(=O)Cc1ccc(Cl)cc1)c1cccnc1`, the “viability” value is 112%. For the compound `COc1cccc(N=Cc2c[nH][nH]c2=O)c1`, the “viability” value is 82.5%. For the compound `Cc1cc2ncn(C3CC(=O)N(Cc4ccc(N5CCCC5=O)cc4)C3=O)c2cc1C` (stereo not given), the “viability” value was 102%. On to `CC(NC(=O)C1(C)CC1(Br)Br)C(C)(C)C` (stereo not given), for which the “viability” value is 97.6%. Take `CN1/C(=C/C2CC(=O)N(c3cccc4ccccc34)C2=O)C(C)(C)c2ccccc21` (stereo not given): the “viability” value is 86.7%. As to `Cc1ccc(NC(=O)CCN2CCc3ccccc3C2)cc1`, the “viability” value was 83.3%. Turning to `O=C(OCCN1C(=O)c2ccccc2C1=O)c1ccc(S(=O)(=O)N2CCCCCC2)cc1`, the “viability” value was 106%. To `CCCCCC(=O)Nc1ccc2ccccc2c1` belongs 94%. With `C/C(=N\NC(=O)c1c(Cl)c(C)nn1C)c1cccc(NC(=O)COc2ccc(Cl)cc2)c1`, the “viability” value was 90.3%. The same measure for `O=S(=O)(NCc1ccccc1)c1cccc(S(=O)(=O)N2CCOCC2)c1`: 84.2%. In the case of `O=C(Nc1ccc2oc(-c3ccc(Cl)c(Cl)c3)nc2c1)c1ncn[nH]1`, the “viability” value is 90.1%. Turning to `Nc1nc(N)nc(-c2ccccc2)n1`, the “viability” value was 99.9%. Regarding `Nc1cc(N)cc(-c2nc3ccccc3[nH]2)c1`, the “viability” value was 90.1%. For `O=C(O)CCc1nn2c3ccccc3n(CCN3CCCCC3)c2nc1=O`, the “viability” value is 101%. Consider `C=CCn1c(SCCOc2ccc(OC)cc2)nnc1C(C)NC(=O)c1ccc(OC)cc1` (stereo not given), for which the “viability” value is 81.2%. The same measure for `COc1ccc(OCCSc2nnc(-c3ccc(OC)cc3)n2N)cc1`: 105%; for `COC(=O)c1ccc(COC(=O)c2ccccn2)cc1`: 103%; for `CC(O)c1ccc(OCCN(C)c2ccccn2)cc1` (stereo not given): 80.3%. As to `COc1cc(NC(=O)CSc2nnnn2Cc2ccc3c(c2)OCO3)cc(OC)c1`, the “viability” value was 82.7%. Take `Cc1ccc(-n2ncc3c(N4CCN(c5ccccc5)CC4)ncnc32)c(C)c1`: the “viability” value is 83.1%. Take `c1ccc(-c2cnn3nnnc3n2)cc1`: the “viability” value was 92.2%. To `CCc1c(C)c2cc(Cl)c(O)c(CN(C)C)c2oc1=O` belongs 101%; to `O=C(CCN1C(=O)c2ccccc2S1(=O)=O)Nc1ccc2c(c1)OCCO2`, 84.7%; to `CC(=O)c1c(N2CCN(C(=O)C3CCCO3)CC2)nc(=S)n(-c2ccccc2)c1C` (stereo not given), 98.6%.

Consider `O=C(Nc1ccc(F)cc1)c1ccccc1F`, for which the “viability” value is 81.9%.

For `O=C(CCN1C(=O)COc2ccccc21)NCCN1CCOCC1`, the “viability” value was 107%. With `COc1ccc(CCNC(=O)c2ccc(CN3CCOCC3)cc2)cc1`, the “viability” value is 102%.
